PNC inhibitor = inhibitors of perinucleolar compartment assembly. PC3M PTB-GFP, PNC prevalence imaging, 16 h; hits give low values. actives 3.1% (n = 140,000). activity change (PNC), negative = inhibition, % at 10 µM;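 active = readout at or below -70, meaning at least 70% loss of cells showing the perinucleolar compartment, a nuclear body marking cancer cells; inconclusive = readout between -30 and a set limit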;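 note: plate controls were DMSO wells for no effect and camptothecin positive control wells for full effect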
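PC3M cells stably expressing PTB-GFP, 750–1000 cells/well, treated 16 h at 37 °C with compound (23 nl of library stock), in duplicate. After paraformaldehyde fixation and Hoechst stain, imaged at 20x; PNC prevalence scored by image analysis.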
HttQ103 aggreg = inhibitors of mutant huntingtin aggregate formation in PC12 cells; PC12 HttQ103-GFP aggregates, Acumen cytometry, 40 h; Potency, µM (series often up to 46.1 µM), inactives show at the highest dose activity change, negative = inhibition, hits mostly inhibitors; actives 1.1% (n = 220,000); note: potency is the fitted concentration of half-maximal effect; % is set by controls: 0 for no effect and ±100 for the full control effect; nearly all actives have a fitted effect of over 60% in size
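Using laser scanning cytometry, GFP-positive aggregates were counted after lysis of PC12 cells induced with 100 nM tebufenozide to express HTT exon 1 Q103–GFP. Compounds were tested in titration.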
IMPase inh = membrane-permeable compound that blocks inositol monophosphatase | P97697 | CHO-M1 cells, IP1 accumulation, HTRF TR-FRET ratio | inhibition (IP1 accumulation), % at 46.1 µM | 120,000 tested, under 10 active | AID 901; active = well fitted curve in the direction sought with a large enough effect in the signal ratio, not every such curve was filed as active; inconclusive = small, poorly fitted or top-dose-only effect, or a change in a side signal; inactive = no such curve, though single readings can be large or run the other way; the % refers to the signal ratio;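 note: cells stimulated with carbachol in lithium chloride buffer; plate controls were DMSO basal wells for no effect and reference inhibitor wells for full effect; higher means more IMPase inhibition seen as more IP1 and lower FRET ratio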
Target sequence (P97697 whole entry, looked up): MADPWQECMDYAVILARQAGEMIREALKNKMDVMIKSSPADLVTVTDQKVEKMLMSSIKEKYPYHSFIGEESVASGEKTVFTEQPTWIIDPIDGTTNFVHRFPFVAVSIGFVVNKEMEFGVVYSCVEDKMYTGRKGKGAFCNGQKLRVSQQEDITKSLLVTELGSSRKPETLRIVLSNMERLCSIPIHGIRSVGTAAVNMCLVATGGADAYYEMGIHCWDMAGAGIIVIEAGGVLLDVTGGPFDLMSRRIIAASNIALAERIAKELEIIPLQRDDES
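CHO-M1 cells (CHO stably expressing M1 receptor), compound up to 46 uM final, stimulated with carbachol (50 uM as added) in buffer with 50mM LiCl, pH 7.4, 30 min at 37C. Cytosolic IP1 read by TR-FRET; AC50 from Hill fits.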
12-hLO inh = blocks human 12-lipoxygenase activity | Potency, µM (titrated, usually from 57.1 µM), inactives show at the highest dose activity change, negative = inhibition, hits mostly inhibitors | AID 1452 | actives 0.12% (n = 150,000) | purified 12-hLO, xylenol orange hydroperoxide absorbance; note: potency is the fitted concentration of half-maximal effect; % is set by controls: 0 for no effect and ±100 for the full control effect; nearly all actives have a fitted effect of over 55% in size
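Lipoxygenase turnover measured by absorbance at 573 and 405 nm after Fe-XO development. Human 12hLO 150 nM, arachidonate 40 uM, pH 7.0 Hepes buffer with detergent; 15 min compound preincubation, 30 min reaction.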
NPSR antag = blocks cAMP signaling of the human neuropeptide S receptor | Q6W5P4 | CHO-NPSR cells, cAMP TR-FRET, antagonist mode | Potency, µM (top dose mostly 38.3 µM), for inactives: top-dose activity change, negative = inhibition, actives largely listed as inhibitors | actives 1% (n = 220,000) | AID 1461; note: potency is the fitted concentration of half-maximal effect; % is set by controls: 0 for no effect and ±100 for the full control effect; nearly all actives have a fitted effect of over 50% in size
Target sequence (Q6W5P4 whole entry, looked up): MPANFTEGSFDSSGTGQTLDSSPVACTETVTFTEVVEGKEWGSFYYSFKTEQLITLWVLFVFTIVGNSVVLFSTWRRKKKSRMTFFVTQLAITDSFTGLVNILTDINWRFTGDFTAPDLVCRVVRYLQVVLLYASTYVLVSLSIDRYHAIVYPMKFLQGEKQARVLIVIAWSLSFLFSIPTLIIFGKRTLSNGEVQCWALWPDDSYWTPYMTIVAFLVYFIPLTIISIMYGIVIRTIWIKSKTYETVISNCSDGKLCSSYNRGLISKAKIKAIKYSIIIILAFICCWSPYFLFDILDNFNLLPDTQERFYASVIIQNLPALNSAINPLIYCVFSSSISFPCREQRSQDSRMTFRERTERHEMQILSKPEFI
HTT cytoprotect = cytoprotection in Huntington HTT-Q103 PC12 cell model. PC12 HTT-Q103 induced, cytoprotection, ATP luminescence, 40 h. Potency, µM (doses to about 56.4 µM), for inactives: cytoprotection (ATP increase), actives largely listed as activators. actives 0.14% (n = 230,000). AID 1471; note: potency is the fitted concentration of half-maximal effect; % of control where 0% means no effect; nearly all actives have a fitted effect of over 45% in size
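Readout: ATPlite luminescence (ATP level). Model: stable PC12, inducible Htt exon1 Q103-GFP. Inducer: tebufenozide, 100 nM final. Compounds: dose series. No G418 in medium.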
An asterisk follows results filed as active; [ ] = dose if it differs, or a comment. Only some compounds are listed: those with a hit (about 3.3% of all), similar ones and a draw of the others. Unless noted, calls come from the whole dose curve; as a rule, active = well fitted curve in the direction sought with a large enough effect; inconclusive = small, poorly fitted or top-dose-only effect, or another doubt; inactive = no such curve, though single readings can be large; an effect the other way counts as inactive or inconclusive.

Results for Cc1nn(-c2nc3ccccc3s2)c(C)c1Oc1ccccc1O ?
PNC inhibitor: -100*; HttQ103 aggreg: -13%; IMPase inh: 14; 12-hLO inh: -12%; NPSR antag: -12%[46.1 µM]; HTT cytoprotect: 21%[10 µM]

Results for CNC(=O)c1sc(-c2ccccc2)nc1C ?
PNC inhibitor: -83*; HttQ103 aggreg: 8%; IMPase inh: -5; 12-hLO inh: -1%; NPSR antag: inconclusive; HTT cytoprotect: -18%

What do the screens show for `O=C(NCc1cccnc1)c1ccc(Cl)c(Cl)c1`?
PNC inhibitor: inconclusive; HttQ103 aggreg: -9%; IMPase inh: -6; 12-hLO inh: 2%; NPSR antag: -5%[46.1 µM]; HTT cytoprotect: -5%[10 µM]

How did N#CC1=C(N)OC2=C(CCc3ccccc32)C1c1ccccc1 (stereo not drawn) do in these assays?
PNC inhibitor: -83*; HttQ103 aggreg: 26%; 12-hLO inh: 1%; NPSR antag: -31%; HTT cytoprotect: -72%[10 µM]

Results for O=C(Nc1ccccc1Cc1ccccc1)c1ccccc1NS(=O)(=O)c1ccc(Cl)s1 ?
PNC inhibitor: -10; HttQ103 aggreg: 2.5µM*; 12-hLO inh: -4%; NPSR antag: -6%

Results for CC(C(=O)O)c1ccc2c(c1)[nH]c1ccc(Cl)cc12 (stereo not drawn) ?
HttQ103 aggreg: 31%; 12-hLO inh: -5%; HTT cytoprotect: 0.35µM*

What do the screens show for `COc1cc(NC(=O)C/C(C)=N/NC(=O)c2cccc(O)c2)c(OC)cc1Cl`?
PNC inhibitor: -10; HttQ103 aggreg: -10%; 12-hLO inh: -2%; NPSR antag: 15%; HTT cytoprotect: -3%[10 µM]

How did CC(=O)c1c(C)nc(-c2ccc(Cl)cc2Cl)n1O do in these assays?
PNC inhibitor: -100*; HttQ103 aggreg: -14%; IMPase inh: -7; 12-hLO inh: -9%; NPSR antag: 5%[46.1 µM]; HTT cytoprotect: -12%[0.074 µM]

Results for O=C(NC(=S)NCCc1ccccc1)c1ccccc1 ?
PNC inhibitor: inconclusive; HttQ103 aggreg: -9%; IMPase inh: 8; 12-hLO inh: 18µM*; NPSR antag: -16%[46.1 µM]; HTT cytoprotect: -50%

How did O=C(Cn1c(COc2ccccc2)nc2ccccc21)Nc1cc(Cl)cc(Cl)c1 do in these assays?
PNC inhibitor: -100*; HttQ103 aggreg: 12%; 12-hLO inh: 2%; NPSR antag: -17%; HTT cytoprotect: 0%[10 µM]

How did CCOC(=O)N1CCN(C(=O)c2cccc(NS(=O)(=O)c3ccc(F)c(F)c3)c2)CC1 do in these assays?
PNC inhibitor: -89*; HttQ103 aggreg: 8%; 12-hLO inh: 1%; NPSR antag: 3%; HTT cytoprotect: 21%[10 µM]

What do the screens show for `COc1cc(N=C2C(=O)N3CCCc4cccc2c43)cc(OC)c1`?
PNC inhibitor: -104*; HttQ103 aggreg: 13%; 12-hLO inh: 0%; NPSR antag: 5%; HTT cytoprotect: 13%[0.074 µM]

Results for COc1ccc(C(=O)NC2CCN(C(=O)Nc3ccccc3Cl)CC2)cc1 ?
HttQ103 aggreg: -6%; NPSR antag: 0%; HTT cytoprotect: 1%

What do the screens show for `O=C(COC(=O)Cc1ccc(Br)cc1)NCC1CCCCC1`?
HttQ103 aggreg: -6%; NPSR antag: -11%; HTT cytoprotect: -7%[10 µM]

What do the screens show for `COc1ccc(OCC(O)CN2CCN(c3ncccn3)CC2)cc1` (stereo not drawn)?
PNC inhibitor: -122*; HttQ103 aggreg: 0%; 12-hLO inh: 5%; NPSR antag: 8%

Results for c1ccc(-c2nnc3sc(-c4csc5c4CCCC5)nn23)cc1 ?
PNC inhibitor: 3; HttQ103 aggreg: inconclusive; IMPase inh: 10; 12-hLO inh: -9%; NPSR antag: 10µM*; HTT cytoprotect: -18%[10 µM]

What do the screens show for `COc1cc(/C=N/NC(=O)Cn2cnc3c2c(=O)n(C)c(=O)n3C)ccc1O`?
HttQ103 aggreg: 14%[9.22 µM]; NPSR antag: -13%; HTT cytoprotect: 11%[10 µM]

Results for Nc1ncnc(Sc2ccccc2)c1[N+](=O)[O-] ?
PNC inhibitor: inconclusive; HttQ103 aggreg: 11%; IMPase inh: -5; 12-hLO inh: -6%; NPSR antag: -4%; HTT cytoprotect: 34%[10 µM]

How did C/C(=N\NC(=S)NC1CCCCC1)c1c(F)cccc1F do in these assays?
HttQ103 aggreg: inconclusive; NPSR antag: 1µM*; HTT cytoprotect: -44%

What do the screens show for `CCC(=O)OCCNc1cc(SCCC(=O)OC)c2nonc2c1[N+](=O)[O-]`?
PNC inhibitor: 25; HttQ103 aggreg: inconclusive; IMPase inh: 5; 12-hLO inh: -11%; NPSR antag: -4%[46.1 µM]; HTT cytoprotect: 2%[10 µM]

What do the screens show for `CCCCc1cc2c(cn1)=C(OC(=O)c1cccs1)C(C)(OC(=O)CC)C(=O)C=2` (stereo not drawn)?
12-hLO inh: -6%[11.4 µM]; HTT cytoprotect: -35%[10 µM]

Results for O=C(O)c1ccc(Cn2c(SCc3cc(=O)n4cc(Br)ccc4n3)nc3ccsc3c2=O)cc1 ?
HttQ103 aggreg: 14%; NPSR antag: 10µM*; HTT cytoprotect: 15%[10 µM]

What do the screens show for `O=C(NNC(=O)c1cccc(O)c1)Nc1ccc([N+](=O)[O-])cc1`?
HttQ103 aggreg: -8%; NPSR antag: 7%; HTT cytoprotect: -8%

What do the screens show for `Cc1ccc2c(c1)nnn2C1CCN(CC(=O)NNC(=O)c2ccco2)CC1`?
HttQ103 aggreg: 26%[9.22 µM]; NPSR antag: -10%; HTT cytoprotect: 21%[10 µM]

What do the screens show for `Cc1ccc(S(=O)(=O)NC(CC(=O)N2CCOCC2)c2ccco2)cc1` (stereo not drawn)?
PNC inhibitor: -91*; HttQ103 aggreg: 5%; IMPase inh: -8[1.84 µM]; 12-hLO inh: -3%; NPSR antag: -14%[46.1 µM]; HTT cytoprotect: -5%[10 µM]

How did C=CCN(CC=C)C(=O)C1CC(=O)N(c2ccc(Br)cc2)C1 (stereo not drawn) do in these assays?
PNC inhibitor: 16; HttQ103 aggreg: 1%; IMPase inh: 2; 12-hLO inh: -4%; NPSR antag: -9%[46.1 µM]; HTT cytoprotect: -9%

Results for Fc1ccccc1-c1csc(=Nc2cccnc2)n1CC1CCCO1 (stereo not drawn) ?
PNC inhibitor: 4; HttQ103 aggreg: 3%; 12-hLO inh: 0%; NPSR antag: 1%; HTT cytoprotect: 9%[10 µM]

Screening results (PubChem BioAssay)
